Drawing on ChEMBL document CHEMBL2218924, “A broad activity screen in support of a chemogenomic map for kinase signalling research and drug discovery” (Biochem J, 2013), this text covers residual activity for one molecule.

Test [1] deals with T1, Ephrin type-A receptor 3 (Homo sapiens) (UniProt P29320).
T1 sequence (whole entry): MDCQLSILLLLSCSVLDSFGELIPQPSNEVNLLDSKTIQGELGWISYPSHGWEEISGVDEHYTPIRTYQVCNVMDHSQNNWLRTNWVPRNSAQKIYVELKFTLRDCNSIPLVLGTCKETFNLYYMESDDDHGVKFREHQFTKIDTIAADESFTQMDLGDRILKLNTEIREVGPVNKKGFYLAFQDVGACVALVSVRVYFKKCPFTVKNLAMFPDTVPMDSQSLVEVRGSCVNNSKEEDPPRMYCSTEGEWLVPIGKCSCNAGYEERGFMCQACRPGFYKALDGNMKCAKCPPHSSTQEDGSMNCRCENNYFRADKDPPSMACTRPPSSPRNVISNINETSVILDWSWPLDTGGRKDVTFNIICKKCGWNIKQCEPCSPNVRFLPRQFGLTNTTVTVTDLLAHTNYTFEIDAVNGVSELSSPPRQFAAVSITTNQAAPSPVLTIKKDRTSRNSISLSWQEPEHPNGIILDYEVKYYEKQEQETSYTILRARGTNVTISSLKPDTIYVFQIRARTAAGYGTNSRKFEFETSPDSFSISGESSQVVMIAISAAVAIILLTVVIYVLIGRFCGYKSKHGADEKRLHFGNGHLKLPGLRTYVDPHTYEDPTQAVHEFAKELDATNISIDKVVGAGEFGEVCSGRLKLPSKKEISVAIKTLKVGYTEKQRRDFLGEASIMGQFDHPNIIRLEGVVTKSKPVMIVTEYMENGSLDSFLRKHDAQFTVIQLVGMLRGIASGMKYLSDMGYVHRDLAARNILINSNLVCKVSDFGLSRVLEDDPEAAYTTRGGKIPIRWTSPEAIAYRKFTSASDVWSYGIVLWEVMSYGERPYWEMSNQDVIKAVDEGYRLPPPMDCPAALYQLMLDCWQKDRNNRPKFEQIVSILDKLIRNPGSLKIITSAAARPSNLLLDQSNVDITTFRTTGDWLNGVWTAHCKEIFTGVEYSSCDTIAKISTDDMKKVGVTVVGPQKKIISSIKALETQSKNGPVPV
The settings on record: at 10 µM.

Test [2] concerns the target Ephrin type-A receptor 4 (Homo sapiens) (UniProt P54764). The conditions noted are these: at 1 µM.
The target is the same in test [3]. The conditions noted are these: at 10 µM.
For test [4], the target named is Ephrin type-A receptor 5 (Homo sapiens) (UniProt P54756). The conditions noted are these: at 1 µM.
Ephrin type-A receptor 5 (Homo sapiens), sequence (P54756 whole entry): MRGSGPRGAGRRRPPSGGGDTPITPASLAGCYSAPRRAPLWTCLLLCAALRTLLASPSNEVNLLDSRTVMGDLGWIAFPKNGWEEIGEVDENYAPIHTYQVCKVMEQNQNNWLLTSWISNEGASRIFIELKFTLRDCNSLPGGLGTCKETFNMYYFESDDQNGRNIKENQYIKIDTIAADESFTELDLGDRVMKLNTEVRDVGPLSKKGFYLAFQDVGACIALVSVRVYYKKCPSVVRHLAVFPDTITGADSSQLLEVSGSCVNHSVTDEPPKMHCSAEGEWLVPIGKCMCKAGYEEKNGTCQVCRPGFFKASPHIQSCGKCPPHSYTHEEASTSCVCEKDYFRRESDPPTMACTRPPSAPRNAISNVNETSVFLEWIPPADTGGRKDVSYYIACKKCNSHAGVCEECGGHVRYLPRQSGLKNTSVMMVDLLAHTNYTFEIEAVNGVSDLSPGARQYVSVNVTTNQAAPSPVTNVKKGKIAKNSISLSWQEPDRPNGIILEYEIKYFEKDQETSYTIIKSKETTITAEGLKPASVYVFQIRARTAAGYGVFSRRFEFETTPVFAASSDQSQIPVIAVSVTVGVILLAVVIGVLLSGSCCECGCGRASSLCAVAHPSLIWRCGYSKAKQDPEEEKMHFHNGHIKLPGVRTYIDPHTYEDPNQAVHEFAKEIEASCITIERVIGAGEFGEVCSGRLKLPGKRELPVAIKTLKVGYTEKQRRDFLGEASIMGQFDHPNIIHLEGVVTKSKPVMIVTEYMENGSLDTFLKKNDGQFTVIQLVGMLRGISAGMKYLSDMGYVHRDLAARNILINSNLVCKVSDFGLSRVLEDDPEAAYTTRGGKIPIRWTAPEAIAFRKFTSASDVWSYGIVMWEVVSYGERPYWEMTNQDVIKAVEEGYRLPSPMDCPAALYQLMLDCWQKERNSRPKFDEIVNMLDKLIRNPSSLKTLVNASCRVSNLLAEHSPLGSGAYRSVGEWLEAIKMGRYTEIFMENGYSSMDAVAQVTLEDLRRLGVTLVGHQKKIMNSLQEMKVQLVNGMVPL
Test [5] has the same target. The settings on record: at 10 µM.
Test [6] concerns the target Ephrin type-A receptor 7 (Homo sapiens) (UniProt Q15375). The conditions noted are these: at 1 µM.
For test [7] the target is unchanged. The conditions noted are these: at 10 µM.
In test [8] the target is T2, Ephrin type-A receptor 8 (Homo sapiens) (UniProt P29322).
T2 sequence (whole entry): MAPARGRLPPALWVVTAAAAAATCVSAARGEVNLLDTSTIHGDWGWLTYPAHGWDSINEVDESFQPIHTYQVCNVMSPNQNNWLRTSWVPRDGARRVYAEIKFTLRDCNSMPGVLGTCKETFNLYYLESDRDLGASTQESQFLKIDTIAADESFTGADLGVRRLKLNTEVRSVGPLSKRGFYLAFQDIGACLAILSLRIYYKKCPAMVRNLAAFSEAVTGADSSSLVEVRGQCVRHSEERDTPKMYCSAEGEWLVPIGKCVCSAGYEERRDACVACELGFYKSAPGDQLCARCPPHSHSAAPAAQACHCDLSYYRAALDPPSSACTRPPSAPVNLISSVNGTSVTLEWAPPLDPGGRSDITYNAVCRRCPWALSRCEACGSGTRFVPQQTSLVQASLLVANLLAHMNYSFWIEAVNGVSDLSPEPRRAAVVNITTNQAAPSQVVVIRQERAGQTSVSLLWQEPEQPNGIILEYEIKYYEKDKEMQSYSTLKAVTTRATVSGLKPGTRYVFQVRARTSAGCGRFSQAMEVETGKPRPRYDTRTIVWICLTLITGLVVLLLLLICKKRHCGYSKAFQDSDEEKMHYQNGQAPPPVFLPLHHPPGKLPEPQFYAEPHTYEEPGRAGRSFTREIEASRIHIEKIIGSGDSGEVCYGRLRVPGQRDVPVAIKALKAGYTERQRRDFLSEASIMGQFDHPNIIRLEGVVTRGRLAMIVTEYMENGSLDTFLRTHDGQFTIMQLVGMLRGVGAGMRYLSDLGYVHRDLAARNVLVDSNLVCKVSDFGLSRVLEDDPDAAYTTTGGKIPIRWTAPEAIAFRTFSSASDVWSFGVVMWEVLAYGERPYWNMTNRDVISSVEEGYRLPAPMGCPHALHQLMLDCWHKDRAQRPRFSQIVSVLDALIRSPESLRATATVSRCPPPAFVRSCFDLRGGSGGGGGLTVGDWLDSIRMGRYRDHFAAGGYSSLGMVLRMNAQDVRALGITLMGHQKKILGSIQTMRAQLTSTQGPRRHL
The settings on record: at 1 µM.

In test [9] the target is T2, Ephrin type-A receptor 8 (Homo sapiens). The settings on record: at 10 µM.
The target of test [10] is T3, Ephrin type-B receptor 1 (Homo sapiens) (UniProt P54762).
T3 sequence (whole entry): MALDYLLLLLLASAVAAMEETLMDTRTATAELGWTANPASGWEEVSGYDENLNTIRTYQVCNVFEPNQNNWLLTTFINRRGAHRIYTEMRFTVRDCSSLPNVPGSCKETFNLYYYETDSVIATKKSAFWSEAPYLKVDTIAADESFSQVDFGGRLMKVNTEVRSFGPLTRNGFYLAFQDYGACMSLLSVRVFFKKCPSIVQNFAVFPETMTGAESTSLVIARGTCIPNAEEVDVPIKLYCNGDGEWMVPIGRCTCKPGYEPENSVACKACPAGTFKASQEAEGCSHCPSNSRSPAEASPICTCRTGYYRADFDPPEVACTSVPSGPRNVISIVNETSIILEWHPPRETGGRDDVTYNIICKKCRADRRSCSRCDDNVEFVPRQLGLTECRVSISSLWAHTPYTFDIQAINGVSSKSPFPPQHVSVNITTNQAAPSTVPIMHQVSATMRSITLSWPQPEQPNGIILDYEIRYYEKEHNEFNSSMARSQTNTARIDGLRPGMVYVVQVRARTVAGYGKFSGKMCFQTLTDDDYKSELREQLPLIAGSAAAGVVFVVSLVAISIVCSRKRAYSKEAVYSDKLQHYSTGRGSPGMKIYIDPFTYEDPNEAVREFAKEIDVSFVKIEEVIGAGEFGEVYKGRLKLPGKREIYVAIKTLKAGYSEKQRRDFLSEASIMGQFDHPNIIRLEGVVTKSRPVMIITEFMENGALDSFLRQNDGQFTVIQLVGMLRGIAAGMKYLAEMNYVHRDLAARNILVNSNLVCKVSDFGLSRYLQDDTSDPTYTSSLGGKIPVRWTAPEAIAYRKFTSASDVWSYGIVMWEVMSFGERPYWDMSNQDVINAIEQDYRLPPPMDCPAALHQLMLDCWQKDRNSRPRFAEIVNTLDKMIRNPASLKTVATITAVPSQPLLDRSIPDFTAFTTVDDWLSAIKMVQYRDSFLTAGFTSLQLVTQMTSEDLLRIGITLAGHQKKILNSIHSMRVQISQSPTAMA
The settings on record: at 1 µM.

The residual activity is the signal under treatment as a percentage of the control signal.

Ephrin type-A receptor 7 (Homo sapiens), sequence (Q15375 28-998 limits assumed): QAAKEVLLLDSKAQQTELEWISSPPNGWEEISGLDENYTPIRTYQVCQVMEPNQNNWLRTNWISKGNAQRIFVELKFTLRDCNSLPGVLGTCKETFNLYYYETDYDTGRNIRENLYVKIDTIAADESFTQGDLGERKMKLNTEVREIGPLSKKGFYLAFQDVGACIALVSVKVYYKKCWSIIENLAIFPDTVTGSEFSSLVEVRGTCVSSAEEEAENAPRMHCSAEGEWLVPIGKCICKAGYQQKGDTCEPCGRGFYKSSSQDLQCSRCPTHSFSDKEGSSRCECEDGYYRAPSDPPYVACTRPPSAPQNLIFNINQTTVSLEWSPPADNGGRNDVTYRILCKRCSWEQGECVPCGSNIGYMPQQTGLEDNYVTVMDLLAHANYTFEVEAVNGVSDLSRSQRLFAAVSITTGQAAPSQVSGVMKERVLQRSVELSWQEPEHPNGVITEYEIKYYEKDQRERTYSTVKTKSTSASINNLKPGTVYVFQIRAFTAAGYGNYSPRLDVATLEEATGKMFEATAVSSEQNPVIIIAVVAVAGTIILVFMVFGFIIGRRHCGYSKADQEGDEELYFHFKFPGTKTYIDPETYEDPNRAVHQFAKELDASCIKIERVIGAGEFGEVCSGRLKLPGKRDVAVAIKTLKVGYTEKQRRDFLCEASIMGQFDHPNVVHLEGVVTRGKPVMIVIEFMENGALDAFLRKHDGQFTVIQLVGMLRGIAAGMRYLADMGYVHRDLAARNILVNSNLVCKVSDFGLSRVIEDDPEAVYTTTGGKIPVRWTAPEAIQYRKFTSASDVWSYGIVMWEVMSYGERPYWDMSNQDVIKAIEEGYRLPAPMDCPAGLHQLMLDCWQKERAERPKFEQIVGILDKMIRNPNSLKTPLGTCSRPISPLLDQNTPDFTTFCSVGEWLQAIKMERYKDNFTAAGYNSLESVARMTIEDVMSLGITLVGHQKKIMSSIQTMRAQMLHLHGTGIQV
Ephrin type-A receptor 4 (Homo sapiens), sequence (P54764 whole entry): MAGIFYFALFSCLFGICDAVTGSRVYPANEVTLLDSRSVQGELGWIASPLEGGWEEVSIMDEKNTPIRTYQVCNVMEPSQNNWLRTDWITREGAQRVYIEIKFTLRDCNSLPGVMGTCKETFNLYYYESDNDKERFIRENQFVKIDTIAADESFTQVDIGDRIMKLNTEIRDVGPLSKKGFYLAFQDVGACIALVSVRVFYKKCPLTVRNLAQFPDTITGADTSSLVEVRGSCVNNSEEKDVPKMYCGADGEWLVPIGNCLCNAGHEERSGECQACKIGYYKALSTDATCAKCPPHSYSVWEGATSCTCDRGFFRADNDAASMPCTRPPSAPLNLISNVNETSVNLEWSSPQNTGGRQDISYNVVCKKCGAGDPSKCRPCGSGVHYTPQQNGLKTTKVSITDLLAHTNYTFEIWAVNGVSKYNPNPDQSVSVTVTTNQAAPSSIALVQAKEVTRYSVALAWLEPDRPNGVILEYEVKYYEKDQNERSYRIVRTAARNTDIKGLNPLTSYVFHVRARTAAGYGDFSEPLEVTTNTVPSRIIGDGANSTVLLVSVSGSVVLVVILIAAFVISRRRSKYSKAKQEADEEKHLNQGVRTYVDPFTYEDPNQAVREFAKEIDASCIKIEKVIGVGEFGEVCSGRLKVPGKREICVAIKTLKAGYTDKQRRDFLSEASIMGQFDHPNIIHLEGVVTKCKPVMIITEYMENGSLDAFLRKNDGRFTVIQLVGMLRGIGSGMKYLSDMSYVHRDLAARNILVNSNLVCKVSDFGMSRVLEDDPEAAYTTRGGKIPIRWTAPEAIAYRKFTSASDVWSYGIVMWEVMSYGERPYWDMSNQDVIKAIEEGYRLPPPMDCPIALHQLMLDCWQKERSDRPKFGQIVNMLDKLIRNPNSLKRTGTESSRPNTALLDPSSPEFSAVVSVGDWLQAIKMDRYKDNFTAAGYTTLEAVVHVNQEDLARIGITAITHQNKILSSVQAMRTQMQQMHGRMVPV

On to `Oc1n[nH]c2nnc(-c3c(-c4ccccc4)nn4ccccc34)cc12`, for which the residual activity in [1] is 90%; in test [2], 96%; in test [3], 103%; in test [4], 113%; in [5] it was 95%; in test [6], 94%. Besides, the residual activity was found to be 88% in test [7], 86% in [8], 89% in [9] and 97% in [10].
